Inconclusive results are not listed. Entries that show only a call come without a potency. A structure can be active in one record and inactive in another. The source made the active and inactive calls. Calls come from the whole dose curve; as a rule, active = well fitted curve in the direction sought with a large enough effect; inconclusive = small, poorly fitted or top-dose-only effect, or another doubt; inactive = no such curve, though single readings can be large; an effect the other way counts as inactive or inconclusive.
Columns and labels:
[1] = Primary qHTS for small molecule stabilizers of the endoplasmic reticulum resident proteome: Secreted ER Calcium Modulated Protein (SERCaMP) assay (AID 1508630); details: SH-SY5Y GLuc-SERCaMP (Gaussia luciferase released on ER calcium loss) secretion, thapsigargin, luminescence; series mostly up to 38.4 µM
How it was run: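 GLuc-SERCaMP-expressing SH-SY5Y cells, pretreated 16 h with compound, are challenged with thapsigargin to empty ER calcium stores; after 4 h, coelenterazine is added directly to the medium and luminescence is imaged.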

[2] = Primary qHTS for inhibitors of nuclear receptor binding SET domain protein 2 (NSD2) in an isogenic RCH-ACV NSD2 p.E1099K mutant (9B) (AID 1645876); details: RCH-ACV NSD2 E1099K (9B) viability, CellTiter-Glo, 72 h; series mostly up to 44.9 µM; note: nearly all actives have a fitted effect of over 70% in size
[3] = Primary qHTS for inhibitors of nuclear receptor binding SET domain protein 2 (NSD2) in an RCH-ACV wild type WT cells (2C) (AID 1645877); details: RCH-ACV (leukaemia line) NSD2 WT (2C) viability, CellTiter-Glo, 72 h; series mostly up to 44.9 µM; note: nearly all actives have a fitted effect of over 70% in size
Potency is the fitted concentration of half-maximal effect.

| SMILES | Potency [1] | Potency [2] | Potency [3] |
| --- | --- | --- | --- |
| CN1C(=O)C(Cc2c[nH]c3ccccc23)NC1=S (stereo not drawn) | inactive | inactive |  |
| NC(=O)c1noc([C@H](CCCC2CCCCC2)CC(=O)NO)n1 | inactive | 1.86 µM (active) |  |
| COc1ccc(-c2oc3c(CC=C(C)C)c(O)cc(O)c3c(=O)c2O)cc1 | inactive | inactive | inactive |
| Nc1nc(Cl)nc2c1ncn2[C@@H]1O[C@H](CO)[C@@H](O)[C@H]1F | inactive | 0.0231 µM (active) |  |
| C#CCN(C)CC1=Cc2ccccc2Oc2ccccc21 | inactive | inactive | inactive |
| CC(C)C[C@H](NC(=O)c1cc2ccccc2s1)C(=O)N1CCN(C(=O)[C@H](CO)NS(=O)(=O)c2ccc(Cl)cc2Cl)CC1 | 23700 nM (active) | 23.5 µM (active) | 20.9 µM (active) |
| COc1cc([C@@H]2c3cc4c(cc3[C@@H](O[C@@H]3O[C@@H]5CO[C@@H](C)O[C@@H]5[C@H](O)[C@@H]3O)[C@H]3COC(=O)[C@H]23)OCO4)cc(OC)c1O | inactive | 0.263 µM (active) | 0.235 µM (active) |
| O=C1C(c2c(O)[nH]c3ccccc23)=Nc2ccccc21 | inactive | 8.93 µM (active) and inactive | 2.24 µM (active) and inactive |
| CC(=O)Nc1cccc(-n2c(=O)n(C3CC3)c(=O)c3c(Nc4ccc(I)cc4F)n(C)c(=O)c(C)c32)c1 | inactive | inactive |  |
| Cc1cc2c(cc1C1(c3ccc(C(=O)O)cn3)CC1)C(C)(C)CCC2(C)C | inactive | inactive |  |
| CCC[C@H](N[C@@H](C)C(=O)N1[C@@H]2CCCC[C@H]2C[C@H]1C(=O)O)C(=O)OCC | inactive | inactive | inactive |
